From PubChem BioAssay (Tox21)
Where “and” joins values, the source holds several entries; their conditions need not be identical. Equal values may be shown once. Inconclusive results are not listed. Where a structure was tested more than once in an assay, its records may differ in their call. Calls of active or inactive are those of the source. Unless noted, calls come from the whole dose curve; as a rule, active = well fitted curve in the direction sought with a large enough effect in the repeat runs; inconclusive = weak or mixed curves; inactive = no such curve, though single readings can be large; an effect the other way counts as inactive or inconclusive.

Key:
[1] = qHTS assay to identify small molecule agonists of the estrogen receptor alpha (ER-alpha) signaling pathway in the presence of an antagonist - cell viability counter screen (AID 1259386);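 note: cells exposed to compounds for 22 h at 37 °C before the viability read; nearly all actives have a fitted effect of over 30% in size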; note: potency is the fitted concentration of half-maximal effect
How it was run: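 Steps: 5-day stripped-FBS culture; seed and incubate 24hr; add ICI-182,780 (10.0nM final); pin 15-point compound titration; incubate 22hr at 37C; add CellTiter-Fluor at 21hr; read fluorescence.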

[2] = molecular target: Progesterone receptor (Homo sapiens) (UniProt P06401); assay: qHTS assay to identify small molecule agonists of the progesterone receptor (PR) signaling pathway (AID 1346784; calls by dose curve; note: nearly all actives have a fitted effect of over 30% in size)
How it was run: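 Agonist qHTS: compounds pinned onto 3,000 PR-UAS-bla HEK 293T cells per well in charcoal-stripped serum medium, 16hr at 37C, then beta-lactamase activity measured by LiveBLAzer FRET fluorescence after 2 hours at room temperature.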

[3] = molecular target: Progesterone receptor (Homo sapiens) (UniProt P06401); assay: qHTS assay to identify small molecule antagonists of the progesterone receptor (PR) signaling pathway (AID 1346795; active = well fitted inhibition curve with a large enough effect in the signal ratio in the repeat runs, not every such curve was filed as active; the % refers to the signal ratio; note: potency is the fitted concentration of half-maximal effect)
How it was run: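 Antagonist mode with agonist R5020 at 1 nM final and 16 hr incubation at 37C. Reporter was beta-lactamase driven by UAS in HEK293T (PR-UAS-bla), 2% charcoal-stripped serum; signal from LiveBLAzer FRET substrate, 2 hr at room temperature.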

[4] = qHTS assay to identify small molecule antagonists of the progesterone receptor (PR) signaling pathway - cell viability counter screen (AID 1346798); note: nearly all actives have a fitted effect of over 50% in size; note: potency is the fitted concentration of half-maximal effect
How it was run: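 Cytotoxicity read as CellTiter-Glo luminescence (30 min, room temperature) in the same wells as the beta-lactamase readout. HEK293T PR-UAS-bla cells in charcoal-stripped 2% FBS received compound and R5020, then 16 h at 37C, 5% CO2.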

[5] = qHTS assay to identify small molecule agonists of the progesterone receptor (PR) signaling pathway - cell viability counter screen (AID 1346799; calls by dose curve; note: nearly all actives have a fitted effect of over 45% in size; note: potency is the fitted concentration of half-maximal effect)
How it was run: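 Cytotoxicity measured by CellTiter-Glo luminescence (30 min, RT) in the same wells as the PR beta-lactamase agonist read. Those HEK293T cells had 16 h compound treatment at 37 C in 2% charcoal-stripped FBS medium.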

[6] = qHTS assay to identify small molecule antagonists of the TGF-beta/Smad signaling pathway - cell viability counter screen (AID 1346824); note: nearly all actives have a fitted effect of over 50% in size
How it was run: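 Cytotoxicity counter-screen run in the same wells as the beta-lactamase Smad reporter read: CellTiter-Glo luminescence after 30 min at room temperature. HEK 293T SBE-bla cells had 5 hr compound exposure at 37 C with TGF-beta1 (0.25 ng/mL stock).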

[7] = qHTS assay to identify small molecule agonists of the TGF-beta/Smad signaling pathway - cell viability counter screen (AID 1346829); note: top concentration of the series differs between compounds; nearly all actives have a fitted effect of over 45% in size
How it was run: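 Tox21 qHTS format: SBE-bla HEK 293T cells treated with DMSO-dissolved compounds for 5 hr; CellTiter-Glo luminescence after 30 min at room temperature.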

[8] = qHTS assay to identify small molecule agonists of the TGF-beta/Smad signaling pathway (AID 1346859; active = well fitted activation curve with a large enough effect in the signal ratio in the repeat runs, not every such curve was filed as active; the % refers to the signal ratio; note: series mostly up to about 77 µM)
How it was run: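 Fluorescence (ex 405 nm; em 460 and 530 nm) was read 2 h after LiveBLAzer FRET substrate at RT. The preceding compound treatment of overnight-plated SBE-bla HEK293T cells lasted 5 h at 37 C.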

[9] = Human pregnane X receptor (PXR) small molecule agonists, qHTS cell viability counter screen (AID 1346977); note: nearly all actives have a fitted effect of over 50% in size; note: potency is the fitted concentration of half-maximal effect
How it was run: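 Same-well viability read: CellTiter-Fluor added after 23 hr compound exposure, fluorescence measured 1 hr later. Cells were PXR-Luc HepG2 seeded at 2,000/well in 5% charcoal-stripped FBS medium, rested 5 hr before dosing at 37 C.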

[10] = Caspase-3/7 induction in HepG2 cells by small molecules, qHTS assay (AID 1346978); note: nearly all actives have a fitted effect of over 15% in size; note: potency is the fitted concentration of half-maximal effect
How it was run: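 Caspase-3/7 induction was measured by Caspase-Glo 3/7 luminescence (30 min, room temperature) after a 17 hr compound exposure of wild-type HepG2 cells seeded at 2,000 per well and pre-incubated 5 hr.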

[11] = Caspase-3/7 induction in CHO-K1 cells by small molecules, qHTS cell viability counter screen (AID 1346979); note: nearly all actives have a fitted effect of over 35% in size; note: potency is the fitted concentration of half-maximal effect
How it was run: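 Cytotoxicity counter screen: CellTiter-Fluor added to compound-treated wild-type CHO-K1 cells at 16 h (37C, 5% CO2), fluorescence measured 1 h later; same wells as caspase-3/7 measurement.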

[12] = Caspase-3/7 induction in CHO-K1 cells by small molecules, qHTS assay (AID 1346980); note: nearly all actives have a fitted effect of over 15% in size
How it was run: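 Luminescent Caspase-Glo 3/7 read (30min, room temperature) quantified apoptosis induction. Cells were wild-type CHO-K1, treated with compound for 17hr at 37 C and 5% CO2.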

[13] = Caspase-3/7 induction in HepG2 cells by small molecules, qHTS cell viability counter screen (AID 1346981); note: nearly all actives have a fitted effect of over 30% in size; note: potency is the fitted concentration of half-maximal effect
How it was run: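 The parent HepG2 line is plated at 2,000 cells per well and rested 5 hr before compound pinning from DMSO stocks. Following a 16-hr treatment at 37 C, a fluorogenic live-cell substrate (CellTiter-Fluor) reports viability after 1 hr.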

[14] = molecular target: Nuclear receptor subfamily 1 group I member 2 (Homo sapiens) (UniProt O75469); assay: Human pregnane X receptor (PXR) small molecule agonists, qHTS assay (AID 1346982); note: nearly all actives have a fitted effect of over 35% in size; note: potency is the fitted concentration of half-maximal effect
How it was run: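 After plating in 5% charcoal-stripped FBS and a 5 hr rest, PXR-Luc HepG2 cells received compounds in DMSO. Following 24 hr at 37 C, ONE-Glo was added and light output read.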

[15] = molecular target: Cytochrome P450 2D6 (Homo sapiens) (UniProt P10635); assay: Cytochrome P450 Family 2 Subfamily D Member 6 (CYP2D6) small molecule antagonists: luciferase reporter qHTS assay (AID 1671196); note: nearly all actives have a fitted effect of over 50% in size; note: potency is the fitted concentration of half-maximal effect
How it was run: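 Quantitative HTS of Tox21 chemicals against CYP2D6 using a luminescent proluciferin substrate. After NADPH addition, 1 h room-temperature reaction; luminescence recorded 20 min post detection reagent.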

[16] = molecular target: Thyrotropin-releasing hormone receptor (Homo sapiens) (UniProt P34981); assay: qHTS assay to identify small molecule antagonists of the thyrotropin-releasing hormone receptor (TRHR) signaling pathway (AID 1346877; active = well fitted inhibition curve with a large enough effect in the repeat runs, not every such curve was filed as active; note: series mostly up to about 51 µM)
How it was run: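 Human TRHR in HEK293 cells; inhibition of the intracellular calcium rise triggered by 1 nM TRH was followed by fluorescence over 3 min. Compounds were run at 15 concentrations, three replicates each.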

[17] = molecular target: Thyrotropin-releasing hormone receptor (Homo sapiens) (UniProt P34981); assay: qHTS assay to identify small molecule agonists of the thyrotropin-releasing hormone receptor (TRHR) signaling pathway (AID 1346891; calls by dose curve; note: series mostly up to about 58 µM)
How it was run: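 Agonist-mode intracellular calcium readout: kinetic fluorescence over 3 min at 1 s intervals after compound addition to TRHR-HEK293 cells (18 h seeded, 2 h dye-loaded at 37 C). Fifteen concentrations, triplicates.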

[18] = molecular target: Nuclear receptor subfamily 1 group I member 2 (Rattus norvegicus) (UniProt Q9R1A7); assay: Rat pregnane X receptor (rPXR) activation by small molecules, qHTS assay (AID 1346983); details: rPXR luciferase reporter cells, One-Glo luminescence, 24 h; stronger effect = higher value; note: nearly all actives have a fitted effect of over 20% in size
How it was run: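 Luminescent readout (One-Glo luciferase, 30 min room temperature) followed 24 hr compound treatment at 37 C of rPXR cells plated 2,000 per well and preincubated 5hr; qHTS format with compounds delivered in DMSO.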

[19] = molecular target: Nuclear receptor subfamily 1 group I member 2 (Homo sapiens) (UniProt O75469); assay: Human pregnane X receptor (PXR) activation by small molecules, qHTS assay (AID 1346985); note: nearly all actives have a fitted effect of over 40% in size
How it was run: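 DPX-2 cells (HepG2 co-transfected with a PXR response element and a CYP3A4-promoter luciferase construct) were seeded at 2,000 per well, rested 5 hr at 37C, then exposed to DMSO-dissolved compounds for 24 hr. Activation was read as luciferase luminescence.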

[20] = molecular target: Nuclear receptor subfamily 1 group I member 2 (Homo sapiens) (UniProt O75469); assay: CYP3A4 induction through human pregnane X receptor (PXR) by small molecules, qHTS assay (AID 1346984); note: nearly all actives have a fitted effect of over 40% in size
How it was run: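 Human PXR activation is tracked via CYP3A4 promoter-luciferase in DPX-2 (HepG2) cells. Compounds treat cells for 24hr at 37C, and luminescence is read after One-Glo.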
% is set by controls: 0 for no effect and ±100 for the full control effect.

Chain of Thyrotropin-releasing hormone receptor (Homo sapiens) (P34981 whole entry, looked up): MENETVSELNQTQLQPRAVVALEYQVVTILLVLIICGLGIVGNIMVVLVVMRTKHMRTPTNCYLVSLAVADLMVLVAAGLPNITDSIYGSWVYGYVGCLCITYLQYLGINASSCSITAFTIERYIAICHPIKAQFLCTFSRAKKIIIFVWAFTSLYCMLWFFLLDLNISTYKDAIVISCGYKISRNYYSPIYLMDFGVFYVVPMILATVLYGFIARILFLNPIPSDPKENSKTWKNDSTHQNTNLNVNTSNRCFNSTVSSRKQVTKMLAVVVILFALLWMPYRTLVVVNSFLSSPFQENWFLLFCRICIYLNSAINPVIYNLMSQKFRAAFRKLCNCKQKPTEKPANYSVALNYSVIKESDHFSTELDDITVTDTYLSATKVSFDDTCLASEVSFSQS
Chain of Progesterone receptor (Homo sapiens) (P06401 whole entry, looked up): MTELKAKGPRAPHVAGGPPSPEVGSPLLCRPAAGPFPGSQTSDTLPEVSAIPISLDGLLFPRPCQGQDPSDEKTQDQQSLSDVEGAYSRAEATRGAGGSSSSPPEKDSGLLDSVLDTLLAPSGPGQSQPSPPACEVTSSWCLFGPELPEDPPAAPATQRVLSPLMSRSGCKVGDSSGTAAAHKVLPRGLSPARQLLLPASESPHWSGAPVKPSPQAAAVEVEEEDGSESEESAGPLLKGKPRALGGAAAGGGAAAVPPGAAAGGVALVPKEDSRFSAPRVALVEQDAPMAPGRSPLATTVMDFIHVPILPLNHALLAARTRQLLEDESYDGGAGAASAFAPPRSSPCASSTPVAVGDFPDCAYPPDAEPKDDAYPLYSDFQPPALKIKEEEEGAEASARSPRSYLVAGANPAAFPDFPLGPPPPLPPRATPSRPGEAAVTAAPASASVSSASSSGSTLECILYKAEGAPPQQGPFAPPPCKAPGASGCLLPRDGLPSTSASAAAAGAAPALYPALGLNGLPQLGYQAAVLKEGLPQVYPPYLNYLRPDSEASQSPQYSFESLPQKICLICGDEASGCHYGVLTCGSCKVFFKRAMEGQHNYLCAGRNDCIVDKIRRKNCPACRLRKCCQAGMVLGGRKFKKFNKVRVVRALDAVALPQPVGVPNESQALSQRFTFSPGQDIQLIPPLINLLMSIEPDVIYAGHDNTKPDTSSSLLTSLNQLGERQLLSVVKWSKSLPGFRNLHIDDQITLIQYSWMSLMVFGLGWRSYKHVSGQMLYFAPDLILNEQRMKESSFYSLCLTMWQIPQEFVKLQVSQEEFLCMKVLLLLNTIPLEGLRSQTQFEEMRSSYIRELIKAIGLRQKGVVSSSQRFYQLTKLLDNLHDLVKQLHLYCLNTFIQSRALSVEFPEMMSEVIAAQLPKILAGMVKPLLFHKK
Chain of Cytochrome P450 2D6 (Homo sapiens) (P10635 whole entry, looked up): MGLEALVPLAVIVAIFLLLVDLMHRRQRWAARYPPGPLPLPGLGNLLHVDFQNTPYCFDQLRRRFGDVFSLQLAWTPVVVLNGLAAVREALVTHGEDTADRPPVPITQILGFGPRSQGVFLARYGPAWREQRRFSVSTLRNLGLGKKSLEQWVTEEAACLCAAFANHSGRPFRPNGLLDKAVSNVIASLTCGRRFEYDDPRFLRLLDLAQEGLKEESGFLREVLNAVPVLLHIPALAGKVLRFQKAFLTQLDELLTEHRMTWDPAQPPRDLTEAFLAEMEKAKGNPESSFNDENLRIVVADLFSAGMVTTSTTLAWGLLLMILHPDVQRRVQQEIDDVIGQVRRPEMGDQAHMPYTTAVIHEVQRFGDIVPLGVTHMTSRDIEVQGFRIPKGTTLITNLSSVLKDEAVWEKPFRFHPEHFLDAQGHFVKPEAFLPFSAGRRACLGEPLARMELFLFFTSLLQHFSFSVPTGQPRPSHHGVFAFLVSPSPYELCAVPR
Chain of Nuclear receptor subfamily 1 group I member 2 (Homo sapiens) (O75469 whole entry, looked up): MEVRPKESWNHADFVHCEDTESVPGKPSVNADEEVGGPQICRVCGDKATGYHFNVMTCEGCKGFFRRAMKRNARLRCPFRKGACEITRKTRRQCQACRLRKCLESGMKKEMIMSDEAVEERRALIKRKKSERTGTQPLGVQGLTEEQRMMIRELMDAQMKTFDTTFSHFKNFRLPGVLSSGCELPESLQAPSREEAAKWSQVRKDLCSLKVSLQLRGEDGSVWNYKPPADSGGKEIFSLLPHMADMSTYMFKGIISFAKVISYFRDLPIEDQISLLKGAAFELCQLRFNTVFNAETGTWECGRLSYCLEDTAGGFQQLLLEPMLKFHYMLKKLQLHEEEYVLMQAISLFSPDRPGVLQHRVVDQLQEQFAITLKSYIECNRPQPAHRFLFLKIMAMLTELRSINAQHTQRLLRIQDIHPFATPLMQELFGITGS
Chain of Nuclear receptor subfamily 1 group I member 2 (Rattus norvegicus) (Q9R1A7 whole entry, looked up): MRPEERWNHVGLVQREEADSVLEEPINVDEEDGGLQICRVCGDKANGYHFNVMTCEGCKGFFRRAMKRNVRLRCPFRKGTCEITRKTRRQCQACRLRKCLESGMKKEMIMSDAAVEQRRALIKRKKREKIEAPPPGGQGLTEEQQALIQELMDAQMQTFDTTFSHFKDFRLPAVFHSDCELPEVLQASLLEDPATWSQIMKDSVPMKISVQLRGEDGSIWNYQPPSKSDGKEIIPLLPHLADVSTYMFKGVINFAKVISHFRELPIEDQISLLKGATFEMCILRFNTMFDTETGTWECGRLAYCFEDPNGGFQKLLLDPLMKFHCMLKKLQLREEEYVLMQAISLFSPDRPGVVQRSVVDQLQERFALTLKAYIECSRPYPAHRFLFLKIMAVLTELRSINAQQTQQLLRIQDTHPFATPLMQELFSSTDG

COc1ccc(COC(C)=O)cc1
inactive: Potency [1] | Potency [2] | Potency [3] | Potency [4] | Potency [5] | Potency [6] | Potency [7] | outcome [8] | Potency [9] | Potency [10] | Potency [11] | Potency [12] | Potency [13] | Potency [14] | Potency [15]

NC(N)=NC(=O)Cc1c(Cl)cccc1Cl
inactive: Potency [1] | Potency [2] | Potency [3] | Potency [5] | Potency [6] | Potency [7] | outcome [8] | Potency [16] | Potency [17] | Potency [9] | Potency [10] | Potency [11] | Potency [12] | Potency [13] | Potency [14]

CC(N)=O
inactive: Potency [1] | Potency [2] | Potency [3] | Potency [4] | Potency [6] | Potency [7] | outcome [8] | Potency [16] | Potency [17] | Potency [9] | Potency [11] | Potency [12] | Potency [13] | Potency [14] | Potency [15]

CCN(CC)C(=S)SSC(=S)N(CC)CC
inactive: Potency [1] | Potency [2] | Potency [5] | Potency [6] | Potency [7] | outcome [8] | Potency [16] | Potency [17] | Potency [12] | Potency [13]
active: Potency [3] 237 nM | Potency [10] 611 nM and 395 nM | Potency [11] 137 nM and 62.6 nM and 376 nM | Potency [14] 15.7 µM and 10.6 µM | Potency [15] 32.5 µM

CC(C)(C)c1ccccc1
inactive: Potency [1] | Potency [2] | Potency [3] | Potency [4] | Potency [5] | Potency [6] | Potency [7] | outcome [8] | Potency [16] | Potency [17] | Potency [9] | Potency [10] | Potency [11] | Potency [12] | Potency [13] | Potency [14] | Potency [15]

O=C(OCc1ccccc1)c1ccc(O)cc1
active: Potency [3] 34.4 µM and 26.6 µM
inactive: Potency [1] | Potency [2] | Potency [4] | Potency [5] | Potency [6] | Potency [7] | outcome [8] | Potency [16] | Potency [17] | Potency [9] | Potency [11] | Potency [13] | Potency [14] | max activation [18] 0.826% | Potency [19]

c1cnc2cc3c(cc2n1)C1CNCC3C1
inactive: Potency [1] | Potency [2] | Potency [3] | Potency [4] | Potency [5] | Potency [6] | Potency [7] | outcome [8] | Potency [16] | Potency [17] | Potency [9] | Potency [11] | Potency [12] | Potency [13] | Potency [14] | Potency [15]

CC(=O)CC(C)=O
inactive: Potency [1] | Potency [2] | Potency [3] | Potency [4] | Potency [5] | Potency [6] | Potency [7] | outcome [8] | Potency [16] | Potency [17] | Potency [9] | Potency [10] | Potency [11] | Potency [12] | Potency [13] | Potency [14] | Potency [15]

CC(C)(C)NCC(O)c1cc(O)cc(O)c1 (stereo not drawn)
inactive: Potency [1] | Potency [2] | Potency [3] | Potency [5] | Potency [6] | Potency [7] | Potency [16] | Potency [17] | Potency [9] | Potency [10] | Potency [11] | Potency [12] | Potency [13] | Potency [14] | max activation [18] 3.93% | Potency [20] | Potency [19]
active: Potency [15] 38.9 µM

NCCO
inactive and 5.03 µM (active): Potency [15]
active: Potency [14] 27.3 µM
inactive: Potency [1] | Potency [2] | Potency [3] | Potency [4] | Potency [5] | Potency [6] | Potency [7] | outcome [8] | Potency [9] | Potency [10] | Potency [11] | Potency [12] | Potency [13]

Cc1c(O)cccc1C(=O)N[C@@H](CSc1ccccc1)[C@H](O)CN1C[C@H]2CCCC[C@H]2C[C@H]1C(=O)NC(C)(C)C
active: Potency [1] 29.8 µM and 11.9 µM | Potency [3] 13.3 µM and 21.1 µM | Potency [4] 29.8 µM | Potency [5] 26.6 µM | Potency [9] 16.8 µM and 13.3 µM | Potency [10] 66.8 µM | Potency [11] 5.95 µM and 10.6 µM | Potency [13] 11.9 µM and 13.3 µM | Potency [15] 8.71 µM and 15.5 µM
inactive: Potency [2] | Potency [12]

O=C(O[C@@H]1Cc2c(O)cc(O)cc2O[C@@H]1c1cc(O)c(O)c(O)c1)c1cc(O)c(O)c(O)c1
active: Potency [1] 54.6 µM and 46.8 µM | Potency [9] 35.5 µM | Potency [11] 30.7 µM and 52.5 µM | Potency [13] 54.6 µM and 29.5 µM
inactive: Potency [2] | Potency [3] | Potency [4] | Potency [5] | Potency [6] | Potency [7] | Potency [16] | Potency [17] | Potency [10] | Potency [12] | Potency [14]

O=C(Cl)c1cccc(C(=O)Cl)c1
inactive: Potency [1] | Potency [2] | Potency [3] | Potency [4] | Potency [5] | Potency [6] | Potency [7] | Potency [16] | Potency [17] | Potency [9] | Potency [10] | Potency [11] | Potency [12] | Potency [13] | Potency [14] | Potency [15]

CCN1CCCC1CNC(=O)c1cc(S(=O)(=O)CC)c(N)cc1OC (stereo not drawn)
inactive: Potency [1] | Potency [2] | Potency [3] | Potency [4] | Potency [5] | Potency [6] | Potency [7] | outcome [8] | Potency [16] | Potency [17] | Potency [9] | Potency [10] | Potency [11] | Potency [12] | Potency [13] | Potency [14]
active: Potency [15] 9.77 µM
